An excerpt weighted towards active compounds, which were near 12% of everything screened.
Shiga inhibitor: A qHTS for Small Molecule Inhibitors of Shiga Toxin; inhibition, % at 38.7 µM; Vero cells, Shiga toxin protein synthesis inhibition reporter; AID 2315, 2010; hit rate 9.2% among 290,000; in the data active = inhibition mostly above about 28%, no sharp cut-off; inactive = mostly below about 43%; note: 0% is about no effect
LASV entry inh: qHTS for Inhibitors of binding or entry into cells for Lassa Virus; hit rate 1.2% among 300,000; Potency, µM (doses to about 37.9 µM), for the others: top-dose activity change, negative = inhibition, usual class: inhibitors; Lassa virus pseudotype entry inhibition, cell reporter; calls by dose curve; tested in HEK293 cells; note: potency is the fitted concentration of half-maximal effect; % is set by controls: 0 for no effect and ±100 for the full control effect; nearly all actives have a fitted effect of over 50% in size
MARV entry inh: qHTS for inhibitors of binding or entry into cells for Marburg Virus; Marburg virus pseudotyped entry inhibition, cell reporter; Potency, µM (titrated, usually from 37.8 µM), inactives show at the top dose activity change, negative = inhibition, most hits filed as inhibitors; hit rate 1.8% among 300,000; AID 540276, 2011; calls by dose curve; tested in HEK293 cells; note: potency is the fitted concentration of half-maximal effect; % is set by controls: 0 for no effect and ±100 for the full control effect
Cycloheximide cs: Cycloheximide Counterscreen for Small Molecule Inhibitors of Shiga Toxin; cell reporter, cycloheximide protein synthesis inhibition counterscreen; max response, %; hit rate 12% among 300,000; in the data active = max response mostly above about 13%, no sharp cut-off; inactive = mostly below about 14%; note: read at 38.3 µM for the half of the compounds with a filed dose; 0% is about no effect
Numbers without * were called inactive; ! = not confirmed by another sample; [ ] = remark or other dose.

Screening C=CCn1c(C)cc(C(=O)COC(=O)CNC(=O)c2ccccc2)c1C returned Shiga inhibitor 11*, LASV entry inh 0%, MARV entry inh 7% and Cycloheximide cs 114*.
Screening Cc1ccc(C(=O)O)cc1N1CCCC1=O returned Shiga inhibitor -2, LASV entry inh 1%, MARV entry inh -14%[14.2 µM] and Cycloheximide cs -2.
`Cc1ccccc1C(N)c1ccncc1` (stereo unspecified) gave Shiga inhibitor -3 and Cycloheximide cs -1.
`COC(=O)CN1C(=O)CSc2ccc(S(=O)(=O)Nc3ccc(F)c(Cl)c3)cc21` gave LASV entry inh -8%[46.1 µM].
For Cc1ccc(-n2ncc3c(N4CCN(C)CC4)ncnc32)cc1 the results were LASV entry inh 20%[46.1 µM].
For O=C(Nc1ccccc1F)c1ccc(CN2CCc3ccccc3C2)cc1 the results were Shiga inhibitor 27 and Cycloheximide cs 20*.
`CC(=O)Nc1ccc2c(c1)nc(CN1CCCC1)n2C` gave Shiga inhibitor -13, LASV entry inh 20%[14.3 µM], MARV entry inh -23% and Cycloheximide cs -1.
`CC(C)COc1cccc(C(=O)NC(=S)Nc2cccc(NC(=O)c3ccccc3Cl)c2)c1` gave Shiga inhibitor -7, LASV entry inh -4%, MARV entry inh 9% and Cycloheximide cs 1.
Screening CC(C)N1C(=O)CCC1C(=O)NCc1ccccc1Cl (stereo unspecified) returned Shiga inhibitor -20, LASV entry inh 2%, MARV entry inh -2% and Cycloheximide cs -4.
`N/C(=N\OC(=O)c1ccc(F)cc1)c1cccc([N+](=O)[O-])c1` gave Shiga inhibitor 57* and Cycloheximide cs 31*.
Screening Cc1ccc(NC(=O)c2sc3ccccc3c2Cl)nc1 returned Shiga inhibitor 65*, LASV entry inh 5.8µM*, MARV entry inh inconclusive and Cycloheximide cs 43*.
For CO[C@@H]1c2ccccc2[C@H]2C(C(=O)O)c3c(n(C)c4ccccc34)[C@H]2[C@H]1C (stereo partly specified) the results were MARV entry inh 29%[14.2 µM].
Screening N#Cc1cc2c(nc1SCC(=O)Nc1ccc(OC(F)(F)F)cc1)C1CCN2CC1 returned LASV entry inh -29%[46.1 µM].
`COc1ccccc1NC(=O)CSc1ccc(-c2cccs2)nn1` gave Shiga inhibitor -10, LASV entry inh -12%, MARV entry inh -9%[46.1 µM] and Cycloheximide cs 7.
For O=C(Nc1cccc(-c2nnc(-c3ccco3)o2)c1)c1ccccc1 the results were Shiga inhibitor 32, LASV entry inh -26%[46.1 µM], MARV entry inh inconclusive and Cycloheximide cs 3.
For CCOc1ccccc1CNC(=O)CCCN1C(=O)COc2ccc(C)cc21 the results were LASV entry inh -6%[46.1 µM] and MARV entry inh 13%[46.1 µM].
O=C(Nc1cc2c(cc1C(=O)O)OCCCO2)c1ccc(F)cc1F was read as Shiga inhibitor 45, LASV entry inh inconclusive, MARV entry inh 3%[46.1 µM] and Cycloheximide cs 17*.
Screening COc1ccc(CC(=O)Nc2ccc(-c3cn4cccc(C)c4n3)cc2)cc1OC returned Shiga inhibitor 23, LASV entry inh -25%, MARV entry inh inconclusive and Cycloheximide cs 15.
`Cc1cccc(NC(=O)CC2SC(=O)N(c3ccccc3)C2=O)c1` (stereo unspecified) gave Shiga inhibitor 29, LASV entry inh 1%, MARV entry inh 6% and Cycloheximide cs 10.
Screening CC(=O)c1cccc(NC(=S)N2CCN(c3ccccn3)CC2)c1 returned Shiga inhibitor 3, LASV entry inh -17%, MARV entry inh 0% and Cycloheximide cs 10.
`C/C(=N/NS(=O)(=O)c1ccc(F)cc1)c1ccc(NC(=O)c2ccc(C)o2)cc1` gave Shiga inhibitor 43, LASV entry inh -6%, MARV entry inh -16% and Cycloheximide cs 35*.
`Cc1ccc(-n2cc(C(=O)OCc3ccc(F)c(F)c3)c3ccccc3c2=O)cc1` gave LASV entry inh 23%[46.1 µM].
Screening Cc1ccc(Sc2ccc(N3CCC(C(=O)Nc4ccc(C)c(F)c4)CC3)nn2)cc1 returned LASV entry inh -1%[46.1 µM] and MARV entry inh -3%[46.1 µM].
CCOC(=O)C(=CNc1cscc1S(=O)(=O)C(C)C)C(=O)OCC was read as Shiga inhibitor 1, LASV entry inh 10%[46.1 µM], MARV entry inh -9%[46.1 µM] and Cycloheximide cs -4.
`CC(C)C(=O)Nc1ccc(C(=O)Nc2nnc(C(C)C)s2)cc1` gave Shiga inhibitor 44* and Cycloheximide cs 31.
`O=C(Nc1ccc(Cl)cn1)c1cccnc1` gave Shiga inhibitor 3, LASV entry inh -14%, MARV entry inh -18%[46.1 µM] and Cycloheximide cs 15*.
Screening FC(F)(F)c1nc(SCc2ccc(Cl)cc2Cl)n[nH]1 returned Shiga inhibitor 28, LASV entry inh -25%, MARV entry inh 22% and Cycloheximide cs 20*.
For Cc1ccc(NC(=O)CNCc2cccs2)cc1Br the results were Shiga inhibitor 52*, LASV entry inh 7%, MARV entry inh 10%[46.1 µM] and Cycloheximide cs 26*.
`Clc1ccc(OCc2nnc(SCCN3CCCCC3)n2Cc2ccco2)cc1` gave Shiga inhibitor -17, LASV entry inh -21%, MARV entry inh 26µM*! and Cycloheximide cs -3.
For O=C(COC(=O)c1cccs1)NCC1CCCCC1 the results were Shiga inhibitor 23, LASV entry inh 2%, MARV entry inh inconclusive and Cycloheximide cs 20*.
Cc1ccc(NC(=O)c2ccc(NCCCN3CCOCC3)c([N+](=O)[O-])c2)cc1Cl was read as Shiga inhibitor 8, LASV entry inh inconclusive, MARV entry inh inconclusive and Cycloheximide cs 1.
`Cc1n[nH]c(=O)n1-c1ccc(OC(F)(F)F)cc1` gave Shiga inhibitor -4, LASV entry inh 3%[46.1 µM], MARV entry inh -8%[46.1 µM] and Cycloheximide cs 1.
O=C(Nc1cccc(-c2cn3ccccc3n2)c1)c1cc2ccccc2oc1=O was read as Shiga inhibitor 71*, LASV entry inh 9%, MARV entry inh -12% and Cycloheximide cs 59*.
CC1(C)CC2CC(C)(CN2C(=O)COC(=O)c2cccc([N+](=O)[O-])c2)C1 (stereo unspecified) was read as LASV entry inh 1% and MARV entry inh 4%.
`COc1ccc(/C(C)=N/NC(=O)c2cc(-c3cccnc3)nc3ccccc23)cc1` gave Shiga inhibitor -12, LASV entry inh 0%, MARV entry inh -26% and Cycloheximide cs -1.
Screening O=C(CN1CCN(c2ncccn2)CC1)N1CCc2ccccc21 returned Shiga inhibitor -4, LASV entry inh 12%, MARV entry inh 6% and Cycloheximide cs -4.
For Fc1ccccc1/C=N/Nc1ncnc2nc[nH]c12 the results were Shiga inhibitor 139*, LASV entry inh 16%, MARV entry inh 6% and Cycloheximide cs 49*.
`N#Cc1ccccc1NC(=O)c1ccccc1OCC(=O)Nc1ccc2c(c1)oc1ccccc12` gave LASV entry inh 6% and MARV entry inh inconclusive.

High-throughput results: PubChem, National Center for Advancing Translational Sciences (NCATS)
